BRCA1 expr up: increases BRCA1 expression; MCF7-BRCA1-FFLuc reporter, luminescence, 48 h; response scale: scaled: vehicle 0%, 10 µM genistein 100%; Potency, µM (top dose mostly 46.1 µM), for inactives: top-dose activation, most hits filed as activators; 1.1% of 380,000 active; AID 624202; further: nearly all actives have a fitted effect of over 80% in size
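MCF7-BRCA1-FFLuc cells, 2000/well in phenol-red-free MEM, attached 2 h then treated 48 h at 37 C. Luciferase luminescence read 15 min after reagent; normalized to genistein maximum activation (10microM) and DMSO, concentration-response fitted.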
PLK1 PBD inh: PLK1 (human) polo-box domain binding inhibition; P53350; Plk1 PBD binding of FITC phosphopeptide, fluorescence polarization; Potency, µM, for the others: max response, negative = inhibition, usual class: inhibitors; 2.8% of 360,000 active; AID 720504; further: series mostly up to about 57 µM; on the % scale 0 is the no-effect control and ±100 the full control effect; nearly all actives have a fitted effect of over 65% in size
Target sequence (P53350 whole entry, looked up, the tested form may be a part): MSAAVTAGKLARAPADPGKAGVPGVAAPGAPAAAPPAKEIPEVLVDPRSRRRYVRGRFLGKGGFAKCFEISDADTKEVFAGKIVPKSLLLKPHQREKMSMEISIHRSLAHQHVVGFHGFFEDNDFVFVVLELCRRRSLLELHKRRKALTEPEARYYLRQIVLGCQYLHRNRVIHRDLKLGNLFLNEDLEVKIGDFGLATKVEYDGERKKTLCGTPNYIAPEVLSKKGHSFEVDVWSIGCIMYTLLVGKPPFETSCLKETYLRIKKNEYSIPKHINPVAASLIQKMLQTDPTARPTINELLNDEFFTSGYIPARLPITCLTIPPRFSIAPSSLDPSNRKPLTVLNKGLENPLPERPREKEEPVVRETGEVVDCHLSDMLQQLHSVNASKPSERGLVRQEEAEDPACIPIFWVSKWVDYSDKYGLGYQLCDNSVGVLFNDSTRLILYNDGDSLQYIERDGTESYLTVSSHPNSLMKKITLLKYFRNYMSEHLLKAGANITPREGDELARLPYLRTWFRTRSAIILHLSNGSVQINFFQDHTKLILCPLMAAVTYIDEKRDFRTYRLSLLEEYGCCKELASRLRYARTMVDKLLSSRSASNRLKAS
VDR inhibitor: inhibitors of human vitamin D receptor. AID 504847. P11473. VDR-SRC2-3 peptide fluorescence polarization, 2 h. Potency, µM, for inactives: max response, negative = inhibition, actives largely listed as inhibitors. 0.93% of 400,000 active; further: on the % scale 0 is the no-effect control and ±100 the full control effect
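FP read-out; VDR + SRC2-3 coactivator peptide; 23 nl compound by pintool; 2 h RT incubation; reagents held at 4 deg C, protected from light.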
Tb PFK inh: blocks T. brucei phosphofructokinase. O15648. T. brucei PFK, ADP-Glo luminescence. Potency, µM (highest dose often 57.5 µM), without a hit: top-dose activity, negative = inhibition, actives largely listed as inhibitors. 0.17% of 330,000 active. AID 485367;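 further: 0% = uninhibited 1x PFK enzyme wells and -100% = no-enzyme wells; nearly all actives have a fitted effect of over 60% in size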
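Activity is normalized to no-enzyme wells (full inhibition) and 1.25 nM enzyme wells (no inhibition). Reaction: 0.5 mM F6P, 0.1 mM ATP, 45 min RT, ADP-Glo luminescence; concentration-response curves fitted and classed by quality.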
Numbers without * were called inactive. Most compounds without a hit are left out; they make up all but 3.9% or so of the library. The call rests on the fitted dose curve; in most records, active means well fitted curve in the direction sought with a large enough effect; inconclusive means small, poorly fitted or top-dose-only effect, or another doubt; inactive means no such curve, though single readings can be large; an effect the other way counts as inactive or inconclusive. Potency means the concentration at half of the fitted maximal effect.

`COc1ccc(-c2sc3ccc(N4CCOCC4)cc3c2C#CCCO)cc1` gave BRCA1 expr up -85%, PLK1 PBD inh 1%, VDR inhibitor 12% and Tb PFK inh 1%.
For CCN(CC)CCC(=O)Nc1cccc2c1C(=O)c1ccccc1C2=O the results were BRCA1 expr up -65%, PLK1 PBD inh -3%, VDR inhibitor 2% and Tb PFK inh 19%.
Screening COc1cccc(-c2nnc3n(Cc4ccc(C)cc4)c(=O)c4ccccc4n23)c1O returned VDR inhibitor -3%.
For N/C(=N\OC(=O)/C=C/c1ccccc1)c1ccccc1 the results were BRCA1 expr up 7.1µM*, PLK1 PBD inh -2%, VDR inhibitor 12% and Tb PFK inh -4%.
Screening Cc1cccc(OCC(=O)Nc2nc(-c3ccncc3)cs2)c1 returned BRCA1 expr up -1%, PLK1 PBD inh 4%, VDR inhibitor -6% and Tb PFK inh -3%.
For CCC1CN(C(=O)Nc2ccc(C)c(F)c2)c2ccccc2S1 (stereo not given) the results were VDR inhibitor 11%.
For C/C(=N\OC(=O)Nc1ccc(Cl)cc1)c1ccc(F)c(F)c1 the results were BRCA1 expr up 77%, PLK1 PBD inh 1%, VDR inhibitor 3% and Tb PFK inh -14%.
O=C(COc1ccccc1)Nc1nc(-c2ccncc2)cs1 was read as BRCA1 expr up 3%, PLK1 PBD inh 27µM*, VDR inhibitor -9% and Tb PFK inh -9%.
Screening N#Cc1ccc(C(=O)Nc2nnc(-c3cccs3)o2)cc1 returned BRCA1 expr up -4%, PLK1 PBD inh 27µM*, VDR inhibitor inconclusive and Tb PFK inh 7%.
`Cc1ccc(/C=C/c2onc(C)c2S(=O)(=O)N2CCC(C(=O)Nc3ccccc3C(F)(F)F)CC2)cc1` gave BRCA1 expr up 5% and VDR inhibitor 6%.
`COc1cc(O)c(C(=O)/C=C/c2ccccc2)c(OC)c1` gave BRCA1 expr up -28%, PLK1 PBD inh -9%, VDR inhibitor 14µM* and Tb PFK inh -2%.
Screening CCOC(=O)C1CCCN(C(=O)Cc2ccc(C)cc2)C1 (stereo not given) returned BRCA1 expr up 4%, PLK1 PBD inh 27µM*, VDR inhibitor 4% and Tb PFK inh 1%.
Screening Cc1cc(C)cc(C(=O)NN2CCN(C)CC2)c1 returned BRCA1 expr up -10%, PLK1 PBD inh 12µM*, VDR inhibitor inconclusive and Tb PFK inh 2%.
`COc1cccc(OC)c1NC(=O)Cn1nc(C)c2ccccc2c1=O` gave BRCA1 expr up 2%, PLK1 PBD inh 30µM*, VDR inhibitor -23% and Tb PFK inh -3%.
O=C(Nc1ccc2nc(-c3ccco3)c(-c3ccco3)nc2c1)NC1CC1 was read as BRCA1 expr up 77%, PLK1 PBD inh inconclusive, VDR inhibitor 71µM* and Tb PFK inh -3%.
Screening Cc1c(C(=O)N2CCc3ccccc32)oc2c1C(=O)CC(C)(C)C2 returned BRCA1 expr up 13µM*, PLK1 PBD inh inconclusive, VDR inhibitor -10% and Tb PFK inh 0%.
`COc1ccc(-c2cc3nccc(-c4cc(Cl)c(C)cc4O)n3n2)cc1` gave BRCA1 expr up -58% and VDR inhibitor -9%.
Screening Cc1ccc(-n2c(C)nn(Cc3ccc([N+](=O)[O-])cc3)c2=O)cc1 returned BRCA1 expr up -26%, PLK1 PBD inh -3%, VDR inhibitor -14% and Tb PFK inh -2%.
COc1ccc(C(=O)c2ccccc2)cc1 was read as BRCA1 expr up 32%, PLK1 PBD inh -11%, VDR inhibitor 11% and Tb PFK inh 1%.
For CCCOc1cccc(C(=O)Nc2ccc3c(c2)OCCO3)c1 the results were BRCA1 expr up 7.9µM*, PLK1 PBD inh -9%, VDR inhibitor -28% and Tb PFK inh -6%.
`COc1ccc(CNC(=O)N2CCN(c3cccc(C)c3C)CC2)cc1OC` gave BRCA1 expr up -22%, PLK1 PBD inh -1%, VDR inhibitor 5% and Tb PFK inh 2%.
`COc1cccc(NC(=O)Nc2cccs2)c1` gave BRCA1 expr up 13µM*, PLK1 PBD inh -17%, VDR inhibitor -2% and Tb PFK inh -4%.
`CCC(NC(=O)CCc1ccccc1)c1ccccc1` (stereo not given) gave BRCA1 expr up -18%, PLK1 PBD inh -4%, VDR inhibitor 89µM* and Tb PFK inh 2%.
For Cc1cc(C)cc(C(=O)NN2CCOCC2)c1 the results were BRCA1 expr up -2%, PLK1 PBD inh -7%, VDR inhibitor -7% and Tb PFK inh 6%.
For COc1cc(NS(=O)(=O)c2ccc(NC(=S)NC(=O)c3sc4ccccc4c3Cl)cc2)nc(OC)n1 the results were BRCA1 expr up 3%, PLK1 PBD inh inconclusive, VDR inhibitor -12% and Tb PFK inh 9%.
`Cc1ccc(C2=NOC(=O)/C2=C\C=C\c2ccccc2)cc1` gave BRCA1 expr up -91%, PLK1 PBD inh 1.7µM*, VDR inhibitor -2% and Tb PFK inh 5%.
Screening Cc1ccc(Nc2nc(Nc3ccc(Cl)cc3)nc(N3CCOCC3)n2)cc1 returned BRCA1 expr up -20% and VDR inhibitor inconclusive.
N#C/C(=N\Nc1ccccc1)C(=N)N1CCCCCC1 was read as BRCA1 expr up 2.5µM*, PLK1 PBD inh 5%, VDR inhibitor -15% and Tb PFK inh -7%.
For Cc1cccc(N/C=C(\[N+](=O)[O-])S(=O)(=O)c2ccccc2)c1 the results were BRCA1 expr up 15%, PLK1 PBD inh 27µM*, VDR inhibitor -26% and Tb PFK inh 1%.
For NC[C@@H]1O[C@@H](O[C@H]2[C@H](O)[C@@H](O[C@@H]3O[C@@H](CO)[C@H](O)[C@@H](N)[C@@H]3O)[C@H](N)C[C@@H]2N)[C@@H](O)[C@H](O)[C@H]1O the results were VDR inhibitor 1%.
Screening Cc1ccc(S(=O)(=O)N(CC(=O)Nc2ccccc2C(=O)O)c2cccc(Cl)c2C)cc1 returned BRCA1 expr up -37%, PLK1 PBD inh 30µM*, VDR inhibitor -28% and Tb PFK inh -4%.
Screening Cc1ccc(S(=O)(=O)NCc2ccco2)cc1C(N)=O returned BRCA1 expr up -7%, PLK1 PBD inh 27µM*, VDR inhibitor inconclusive and Tb PFK inh -8%.
CCN(CC)c1ccc(NC(=O)Cn2nc(C)n3cccc3c2=O)c(C)c1 was read as VDR inhibitor 13%.
Screening O=C(O)Cn1nc(-c2ccc(F)cc2)oc1=O returned BRCA1 expr up 5%, PLK1 PBD inh 24µM*, VDR inhibitor inconclusive and Tb PFK inh 2%.
Screening Cc1ccc(C(=O)n2ncn(C)c2=S)cc1 returned BRCA1 expr up 8%, PLK1 PBD inh 9.5µM*, VDR inhibitor inconclusive and Tb PFK inh -1%.
Screening Cc1cc2oc3c(c(=O)c2cc1C)C(c1ccc(C(C)C)cc1)N(c1nc(C)c(C)s1)C3=O (stereo not given) returned VDR inhibitor 4%.
Cc1cccc(N2CCN(S(=O)(=O)c3ccc4c(c3)NC(=O)CO4)CC2)c1C was read as BRCA1 expr up -33%, PLK1 PBD inh 27µM*, VDR inhibitor -27% and Tb PFK inh 0%.
